Shown are actives, neighbours in structure and some others; about 3.2% of the full set was active somewhere.
CHT inh: human CHT choline transport inhibition. Q9GZV3. CHT-expressing cells, membrane potential dye, choline response; hits give low values. B-score at 10 µM. 310,000 compounds, 0.86% hits. AID 488975;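 active = B-score over 3 SD under the library average, and starting fluorescence ratio not unusually high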;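 note: choline stimulus applied at its EC90 after an EC20 pre-addition; B-score computed on integrated fluorescence ratio after choline addition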
HDAC3 inh: human HDAC3 inhibition; O15379; recombinant HDAC3, fluorogenic peptide/trypsin coupled, fluorescence; inhibition, % at 8.3 µM; 320,000 compounds, 0.15% hits; in the data active = inhibition above about 26%, passing the limit was not always enough; inconclusive = no clear call, values can overlap the other calls
ANO1 block: blocks the mouse calcium-activated chloride channel TMEM16A; HEK293 TMEM16A/YFP iodide influx fluorescence, ionomycin; 310,000 compounds, 1.2% hits; normalized B-score (activity score, 25-100; higher = stronger inhibition) at 10 µM;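 active = ratio plate-corrected score three or more library SD toward inhibition, starting fluorescence score within five deviations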;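 note: score derived from kinetic fluorescence span divided by baseline fluorescence per well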
CHT PAM: allosteric activators of human choline transporter CHT | Q9GZV3 | 310,000 compounds, 0.49% hits | B-score at 10 µM | CHT-expressing cells, membrane potential dye, choline EC20; hits give high values; LV-AA mutant CHT in HEK293 cells;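 active = initial fluorescence not abnormally high and integrated response B-score, plate-corrected, over 3 SD above library mean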
TMEM16A act: mouse TMEM16A channel activation, primary screen; Q8BHY3; HEK293 TMEM16A/YFP-H148Q/I152L, iodide quench fluorescence; hits give low values; B-score at 10 µM; 340,000 compounds, 0.3% hits; AID 623877;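 active = fluorescence-ratio B-score plate-corrected deviation score at least 3 library SD below zero, with starting fluorescence score within 5 deviations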;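 note: channel opened by trigger with iodide after compound preincubation; score built on the fluorescence ratio of max minus min over baseline; more negative score means more quench and so TMEM16A activation or potentiation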
PHOSPHO1 block: PHOSPHO1 (human) inhibition; inhibition, % at 13.3 µM; recombinant PHOSPHO1, absorbance phosphatase assay; 290,000 compounds, 1.1% hits; AID 1565; Q8TCT1; in the data active = inhibition above about 60%
Target sequence (Q8TCT1 whole entry, looked up): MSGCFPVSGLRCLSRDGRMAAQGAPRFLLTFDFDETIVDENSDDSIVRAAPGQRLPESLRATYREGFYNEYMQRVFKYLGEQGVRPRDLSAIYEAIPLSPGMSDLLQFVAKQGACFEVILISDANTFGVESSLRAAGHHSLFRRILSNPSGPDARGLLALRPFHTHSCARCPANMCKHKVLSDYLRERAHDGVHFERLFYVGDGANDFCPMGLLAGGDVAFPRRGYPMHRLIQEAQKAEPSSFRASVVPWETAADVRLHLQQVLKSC
Numbers stand for hits; i = inactive; ? = inconclusive; nt = no result given.

SMILES	CHT inh	HDAC3 inh	ANO1 block	CHT PAM	TMEM16A act	PHOSPHO1 block
Cc1cccc(N(C)C(=O)c2cc(S(=O)(=O)N3CCCC3)cn2C)c1	i	i	i	i	i	i
Cc1sc(NC(=O)CN2CCOCC2)nc1-c1ccc2c(c1)CCN2S(=O)(=O)c1ccccc1	i	i	25	i	i	i
CCOC(=O)C1(CCC(C)C)CC(CSc2nc3ccccc3[nH]2)OC1=O (stereo not drawn)	i	i	i	i	i	71.2
COc1ccc(Nc2nc(NCC3CCCO3)c3ccccc3n2)c(OC)c1 (stereo not drawn)	i	i	i	i	i	i
Cc1ccccc1-n1nc2c(c1NC(=O)c1cccc(F)c1)CS(=O)C2 (stereo not drawn)	i	i	i	i	i	i
N#CC1=C(N)Oc2cc(O)c(Cl)cc2C1c1cccnc1 (stereo not drawn)	i	i	i	i	-5.2	i
C[C@H]1COc2c(N3CCN(C)CC3)c(F)cc3c(=O)c(C(=O)O)cn1c23	i	i	i	8.9	i	i
CS(=O)(=O)N1CCN(c2ccc(NC(=O)c3cccnc3Cl)cc2)CC1	i	i	i	i	i	100.3
O=C(COC(=O)Cc1cn2ccsc2n1)NC12CC3CC(CC(C3)C1)C2	i	i	i	i	i	i
O=C(CSCc1ccc(Cl)cc1)Nc1cc([N+](=O)[O-])ccc1O	-8.15	i	i	i	i	i
COC(=O)CSc1nc(-c2ccc(C)cc2)c2c(c1C#N)CCCC2	i	i	i	i	i	i
CCc1ccc2nc(N(CCCN(C)C)C(=O)c3ccc(S(=O)(=O)N4CCCC4)cc3)sc2c1	i	i	i	i	i	i
COc1ccc(NC(=O)c2cc(-c3ccncc3)nc3ccc(Br)cc23)cc1OC	i	i	100	i	i	i
O=S1(=O)CC(O)C(NCCO)C1 (stereo not drawn)	i	i	i	i	i	64.7
COc1ccc(OC)c(NC(=O)CCN2CCN(C/C=C/c3ccccc3)CC2)c1	i	i	i	i	i	i
COc1ccc(C(=O)NCC(=O)N/N=C/c2c(C)[nH]c3ccccc23)cc1OC	i	i	i	i	i	i
COCCn1c(-c2ccc(Cl)cc2)cnc1SCC(=O)NCc1cccs1	i	i	i	i	i	74
CC1(C)Cc2ccccc2-c2nnc(SCC(=O)N3CCN(c4ccccc4)CC3)n21	i	i	25	i	i	i
C=CCN1C(=O)C(CC(=O)Nc2ccc(OC)cc2)N(Cc2ccco2)C1=S (stereo not drawn)	i	i	i	i	-6.82	i
COC(=O)CSc1nnc(NC(=O)/C=C\c2ccc3c(c2)OCO3)s1	i	i	i	i	i	i
c1csc(-c2nnsc2-c2nc3ccccc3[nH]2)c1	i	i	i	i	i	96
Cc1cc(/C=N/NC(=O)c2cccc(F)c2)c(C)n1-c1ccccc1	i	i	i	i	i	i
O=c1c(/C=N\NS(=O)(=O)c2ccccc2)coc2ccc(Cl)cc12	i	i	100	i	i	nt
O=C(NC1CCCC1)C(c1ccncc1)N(Cc1ccccc1)C(=O)c1ccc(-c2ccccc2)[nH]1 (stereo not drawn)	i	i	i	i	i	i
COc1ccc(N2CCN(S(=O)(=O)CCNC(=O)c3ccc(Br)o3)CC2)cc1	i	i	i	i	i	65
SMILES	CHT inh	HDAC3 inh	ANO1 block	CHT PAM	TMEM16A act	PHOSPHO1 block
O=C(CCc1ccc(S(=O)(=O)N2CCOCC2)cc1)N/N=C/c1ccc(F)cc1F	i	i	i	i	i	i
O=CNCCc1nc2ccccc2n1CCc1ccccc1	i	i	i	i	i	i
COc1ccc(N2CCN(C(=O)c3ccc(-c4nc5ccccc5s4)o3)CC2)cc1	nt	i	nt	nt	-28.3	nt
Cc1ccc(-c2cc(C(=O)N3N=C(C(F)F)CC3(O)C(F)F)c3ccccc3n2)cc1C (stereo not drawn)	i	i	i	i	i	i
CCn1c(N2CCN(CC(=O)c3c[nH]c4ccccc34)CC2)nc2c1c(=O)[nH]c(=O)n2C	i	i	i	i	i	74
COc1ccc(/C=C2/SC(=S)N(NS(=O)(=O)c3ccc(C)cc3)C2=O)cc1	-5.6	i	i	i	i	i
CCOc1ccc(-c2nnc3ccc(SCc4ccc(C(=O)OC)o4)nn23)cc1	i	i	i	i	i	95
CCn1nc(C)c(Br)c1C(=O)Sc1ccccc1Cl	i	i	i	i	i	i
Cc1cc(C)cc(NC(=O)Cn2nnc(C(=O)NCCc3ccccc3)c2N)c1	i	i	i	i	i	i
O=C(CCc1nnc(CCCCc2ccccc2)o1)NCCc1cccnc1	i	i	i	i	i	i
CCOC(=O)N1CCN(C(=O)CSc2nnc(-c3ccc(C)c(C)c3)o2)CC1	i	i	i	i	i	i
COc1cc(/C=C2/C(=N)N3C(SC)=NSC3=NC2=O)ccc1OC(=O)c1ccco1	-6.5	i	i	i	i	i
O=C(O)/C=C/C(=O)Nc1ccc2nccnc2c1	i	i	25	i	i	i
O=c1ccnc(Nc2ccc([N+](=O)[O-])cc2)[nH]1	i	i	i	i	i	nt
Cc1oc(-c2ccc(Cl)cc2)cc1-c1nn2c(-c3ccco3)nnc2s1	nt	nt	nt	nt	nt	92
O=C(c1ccc(N2CCOCC2)c([N+](=O)[O-])c1)N1CCCCC1	i	i	i	i	i	74
CCn1c(CNc2ccc(F)cc2)nnc1SCC(=O)Nc1ccccc1OC	i	i	i	i	i	i
CCC(C)(C)c1ccc(OCCCC[n+]2cccc(C)c2C)c(C(C)(C)CC)c1	i	i	100	i	i	i
COC(=O)c1ccc(NC(=O)Nc2ccc(F)c(Cl)c2)cc1	i	i	i	i	i	i
COc1ccc(NC(=O)CC2C(=O)N(CCc3ccccc3)C(=S)N2Cc2cccnc2)cc1 (stereo not drawn)	i	i	25	i	i	i
COc1ccc(OC)c(/C=C/C(=O)OCC(=O)N2CCCCC2)c1	nt	i	nt	nt	i	nt
COc1cc(/C=C2\C(=N)N3N=CSC3=NC2=O)cc(Br)c1OC(=O)c1ccco1	i	i	i	i	-8.9	i
CC(SCc1ccccc1)C(=O)Nc1ccccc1 (stereo not drawn)	i	i	i	i	i	i
Cc1cccc(-c2cnn(-c3cccc([N+](=O)[O-])c3)c2N)c1	i	i	i	i	i	i
O=C(NN1C(=O)/C(=C/c2ccc(O)cc2)SC1=S)c1ccccc1O	i	i	i	i	i	i
SMILES	CHT inh	HDAC3 inh	ANO1 block	CHT PAM	TMEM16A act	PHOSPHO1 block
CC1CN(C(c2ccco2)c2sc3ncnn3c2O)CC(C)O1 (stereo not drawn)	i	i	i	i	i	100
COC(=O)c1sc(S(=O)(=O)NCCCN(C)C)c(C(=O)OC)c1C	i	i	i	i	i	79.8
COc1cccc(CNC(=O)CN2CCC(c3nc4ccc(C)cc4[nH]3)CC2)c1	i	i	i	i	i	i
O=C(CCc1nc(-c2ccccc2)c(-c2ccccc2)o1)OCc1ccc(Br)cc1	i	i	i	i	i	i
COc1ccc2nc(C)cc(NCCN3CCOCC3)c2c1	i	i	i	i	i	i
COc1nc(N=C(N)N)nc2ccc(C)cc12	i	i	i	7.4	nt	i
CN(C)c1ccc(NS(=O)(=O)c2cccc(Cl)c2)cc1	i	i	i	i	i	i

Compound activity from PubChem.
